Experimental data as given in PubChem BioAssay AID1347165 (National Center for Advancing Translational Sciences (NCATS), 2019).
Among all 220,000 compounds or so, about 5,700 (2.6%) were called active. Not shown: some 18% with an inconclusive outcome. Calls follow the shape of the dose curve; as a rule, active = well fitted inhibition curve with a large enough effect; inconclusive = small, poorly fitted or top-dose-only effect; inactive = no such curve, though single readings can be large or run the other way. Only a selection was taken, and actives are over-represented in it overall.

molecular target: Lysine-specific demethylase 5B (Homo sapiens) (UniProt Q9UGL1); test: Primary screen for KDM5B Histone Demethylases FDH-coupled qHTS; conditions: FDH-coupled NADH fluorescence (FDH is formaldehyde dehydrogenase); series mostly up to 57.7 µM; also: nearly all actives have a fitted effect of over 70% in size
How it was run: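 Compound dilutions met 200 nM (final) KDM5BΔAP for 10 min at room temperature before substrate addition. The substrate mix held 12.5 µM H3K4me3 with cofactors 25 µM α-ketoglutarate and 50 µM Fe²⁺. NADH signal gain over 30 min defined activity.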
Potency is read from the fitted curve at half-maximal effect.

Chain of Lysine-specific demethylase 5B (Homo sapiens) (Q9UGL1 whole entry, looked up): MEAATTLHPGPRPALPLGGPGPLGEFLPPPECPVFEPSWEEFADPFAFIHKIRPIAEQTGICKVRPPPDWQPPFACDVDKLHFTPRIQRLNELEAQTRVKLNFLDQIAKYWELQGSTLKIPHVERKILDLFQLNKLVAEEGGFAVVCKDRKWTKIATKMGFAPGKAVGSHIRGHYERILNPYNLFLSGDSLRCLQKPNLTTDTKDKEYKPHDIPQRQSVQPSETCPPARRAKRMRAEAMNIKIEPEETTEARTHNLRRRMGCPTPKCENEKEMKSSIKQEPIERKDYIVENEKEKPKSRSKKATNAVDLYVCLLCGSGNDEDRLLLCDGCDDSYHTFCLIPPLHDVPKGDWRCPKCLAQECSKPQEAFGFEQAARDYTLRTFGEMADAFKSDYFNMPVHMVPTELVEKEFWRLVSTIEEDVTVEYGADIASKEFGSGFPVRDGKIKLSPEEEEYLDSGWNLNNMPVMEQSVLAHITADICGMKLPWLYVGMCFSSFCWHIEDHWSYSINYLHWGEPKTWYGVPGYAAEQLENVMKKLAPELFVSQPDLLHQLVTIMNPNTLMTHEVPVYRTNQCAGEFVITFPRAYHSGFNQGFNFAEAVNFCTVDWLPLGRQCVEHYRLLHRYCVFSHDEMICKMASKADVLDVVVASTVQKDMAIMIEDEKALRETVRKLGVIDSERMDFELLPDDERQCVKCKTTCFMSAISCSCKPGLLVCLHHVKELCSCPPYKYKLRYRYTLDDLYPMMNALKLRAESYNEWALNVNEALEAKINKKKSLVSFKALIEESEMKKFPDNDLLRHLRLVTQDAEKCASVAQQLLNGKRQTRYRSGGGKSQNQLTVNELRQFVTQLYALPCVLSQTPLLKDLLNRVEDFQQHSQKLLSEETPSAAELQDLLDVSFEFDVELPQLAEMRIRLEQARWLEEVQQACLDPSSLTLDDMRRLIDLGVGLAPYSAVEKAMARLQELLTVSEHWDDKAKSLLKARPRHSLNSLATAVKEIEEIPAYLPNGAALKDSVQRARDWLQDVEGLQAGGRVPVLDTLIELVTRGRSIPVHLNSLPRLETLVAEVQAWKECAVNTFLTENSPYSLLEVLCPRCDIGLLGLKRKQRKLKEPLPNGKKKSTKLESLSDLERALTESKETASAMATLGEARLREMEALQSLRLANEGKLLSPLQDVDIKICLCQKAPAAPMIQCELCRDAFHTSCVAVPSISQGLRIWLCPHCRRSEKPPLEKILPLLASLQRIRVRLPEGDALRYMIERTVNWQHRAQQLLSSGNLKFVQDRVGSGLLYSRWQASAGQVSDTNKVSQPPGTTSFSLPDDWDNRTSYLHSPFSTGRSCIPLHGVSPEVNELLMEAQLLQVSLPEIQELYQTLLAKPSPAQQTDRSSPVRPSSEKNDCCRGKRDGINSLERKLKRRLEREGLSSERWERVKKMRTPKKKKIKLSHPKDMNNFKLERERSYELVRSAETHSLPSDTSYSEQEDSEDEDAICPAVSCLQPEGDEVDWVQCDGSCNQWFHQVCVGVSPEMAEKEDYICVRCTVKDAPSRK

Potency, inactive:
O=C(c1cccnc1)N1CCC(Cc2nc(C3CCOCC3)no2)CC1
COc1ccc(-c2cc(N3CCCN(C(=O)c4ccc(OC)cc4C)CC3)n[nH]2)cc1
O=C1NC2(CCN(C(=O)c3ccccc3)C2)COc2ccccc21 (configuration not stated)
COC(=O)c1cccc(N(CC(=O)NCC2CCCO2)C(=O)CCC(=O)Nc2cc(C)on2)c1 (configuration not stated)
Cc1ccc2c(Cn3cc(S(=O)(=O)N(C)C)ccc3=O)cc(=O)oc2c1
O=C(NC(=S)NC1CCCCC1)c1ccc(Cl)cc1
CC(C)(Oc1nn(CCOc2ccccc2)c2ccccc12)C(=O)NCCCn1ccnc1
O=c1[nH]c(C2CCN(Cc3ccccc3)CC2)nc2ccc(F)cc12
CC[C@H](C)NC(=O)c1ccc2nc(-c3ccc(C)cc3)cc(OC)c2c1
CC(C)n1nc(C(=O)Nc2ccc(Nc3ccccc3)cc2)c2ccccc2c1=O
Cc1ccc(C(=O)N2CC[C@H](CO)[C@H](NC(=O)C3CC3)C2)cn1
Cc1ccsc1-c1[nH]nc2ncc(-c3ccccc3O)nc12
O=C(NCc1ccc(F)cc1F)c1nnn2c1COC(c1ccc(Br)cc1)C2 (configuration not stated)
N#CCCN1CCN(C(=O)c2cn3ccnc(-c4ccccc4)c3n2)CC1
Cc1nc(-c2ccccc2)n(CC(=O)NCc2ccc(F)cc2)c(=O)c1CCO
NS(=O)(=O)c1ccc(F)c(C(=O)NCc2noc(-c3ccco3)n2)c1
Cc1ccc2nc(C3CCCN(Cc4ccc(C#N)cc4)C3)[nH]c(=O)c2c1 (configuration not stated)
COCCNC(=O)[C@@H]1C[C@@H](O)CN1C1CCN(C(=O)CCc2ccccc2)CC1
Cc1[nH]c2ccccc2c1C(=O)C(=O)NC1CCS(=O)(=O)C1 (configuration not stated)
Cc1cc(C)c(C(=O)Nc2ccccc2)c(SCC(=O)NC2CCCCC2)n1
NC(=O)c1ccc(OC2CCN(C(=O)c3ccc(F)cc3)CC2)nc1

Potency, active:
CN(C)C[C@@H]1CN(C)C[C@H]1NC(=O)c1cc2ccccc2[nH]1 25.1 µM
Cc1ccccc1C(=O)NCc1nnc2ccc(-c3ccccc3)nn12 31.6 µM
CC1(C(=O)NCc2ccc3c(c2)OCO3)CCc2cnc(NCc3ccccc3)nc21 (configuration not stated) 25.1 µM
COc1ccccc1C(=O)N1CCCC2(C1)Nc1cccnc1NC2=NCc1ccccc1 (configuration not stated) 28.2 µM
COc1ccc(-c2cc3nc4c(c(=O)n3[nH]2)CCN(C(=O)c2ccccc2C)C4)cc1 20 µM
O=C(c1ccc2cc[nH]c2n1)N1CCOCC1 126 µM
